# This excerpt belongs to a sample that is enriched for hits.
# JMJD2E inh – qHTS Assay for Inhibitors of Human Jumonji Domain Containing 2E (JMJD2E); Lysine-specific demethylase 4E (Homo sapiens), B2RXH2; JMJD2E catalytic domain, FDH-coupled NADH fluorescence (FDH is formaldehyde dehydrogenase); Potency, µM (highest dose often 57.1 µM), actives largely listed as inhibitors; 230,000 tested, 1.6% active; AID 2147, 2009; active means well fitted inhibition curve with a large enough effect, not every such curve was filed as active; inconclusive means small, poorly fitted or top-dose-only effect, or another doubt; inactive means no such curve, though single readings can be large or run the other way; further: nearly all actives have a fitted effect of over 50% in size
# Six1-Eya2 blk – qHTS Assay for Inhibitors of the Six1/Eya2 Interaction; Homeobox protein SIX1 (Homo sapiens) + Protein phosphatase EYA2 (Homo sapiens), …; AlphaScreen GST-Six1/His-Eya2 binding, biochemical; active compounds read low; activity change, % (concentration not given with the values); 360,000 tested, 0.56% active
#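 AlphaScreen with GST-Six1 and His-Eya2 (5X mix: 250 nM and 500 nM), glutathione donor and nickel acceptor beads; buffer 50 mM Tris pH 8.0, 300 mM NaCl, 1 mM TCEP; 1 h at 37 C in the dark.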
# CtBP-E1A inh – qHTS Assay for Inhibitors of the CtBP/E1A Interaction; AlphaScreen GST-E1A/His-CtBP binding, 1536-well; active compounds read low; CtBP / adenovirus E1A interaction (AlphaScreen); activity change, % (test concentration not listed); 340,000 tested, 0.49% active; AID 651724, 2012
#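 Protein mix (5X: 125 nM each GST-E1A, His-CtBP) was incubated with pinned compound 2 h at 37 deg C in dark, in 50 mM Tris pH 8.0 buffer with 300 mM NaCl. Glutathione donor and nickel acceptor beads followed; AlphaScreen signal read after 1 h.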
# L3MBTL1 inh – qHTS Assay for the Inhibitors of L3MBTL1; Lethal(3)malignant brain tumor-like protein 1 (Homo sapiens), Q9Y468; AlphaScreen L3MBTL1–H3K9me1 peptide binding; 230,000 tested, 0.66% active; Potency, µM (titrated, usually from 57.1 µM), actives largely listed as inhibitors; active means well fitted inhibition curve with a large enough effect; inconclusive means small, poorly fitted or top-dose-only effect; inactive means no such curve, though single readings can be large or run the other way; further: nearly all actives have a fitted effect of over 60% in size
#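 AlphaScreen assay: L3MBTL1 (50 nM final) was preincubated 30 min at room temperature with biotinylated H3(1-15)K9me1 peptide (75 nM final), then 30 min with library compounds; streptavidin donor and nickel chelate acceptor beads (10 ug/mL final) added, 30 min dark.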
# Hits are given with their value; – = inactive; ? = inconclusive; · = no result shown; ! = a repeat was not active; [ ] = another dose, or the depositor's remark. Unless noted, no stated cut-off is given here; in the data, active means activity change below about -65%; inconclusive means mostly about -30% to -63%; inactive means weaker than that.
SMILES,JMJD2E inh,Six1-Eya2 blk,CtBP-E1A inh,L3MBTL1 inh
N#C/C(N=Nc1ccccc1O)=N\Nc1ccccc1O,·,-70,-82,?
O=C(CCCC(=O)NNC(=O)Nc1ccccc1)NNC(=O)Nc1ccccc1,–,–,·,–
COc1c2c(c(C(=O)/C=C/C(C)=C/c3ccccc3)c3c1OCO3)CCN(C)C2,–,·,·,·
NC(=O)N/N=C\c1cc(Br)ccc1O,?,–,–,–
Cc1ccc2nc(-c3ccccn3)c(NC3CCCC3)n2c1,–,?,-73,–
O=C(N/N=C/c1cc(Br)ccc1O)c1ccncc1,28µM,-93,-94,32µM
N#Cc1c(SCC(=O)Nc2nccs2)sc2c(O)cc(=O)[nH]c12,·,?,-70,·
O=C(O)c1ccc(NS(=O)(=O)c2cccc(S(=O)(=O)c3ccc(Cl)c(Cl)c3)c2)cc1,·,–,–,·
COc1cc(C=C2C(=O)C=CC2=O)ccc1O,·,-74,–,·
Cc1cc(C)n2c(Nc3c(C)cccc3C)c(-c3ccccn3)nc2n1,·,-90,?,·
COc1ccccc1NC(=O)Cn1cnc2sc(C)c(S(=O)(=O)N3CCCCC3)c2c1=O,–,–,–,–
Oc1c(C(c2ccccn2)N2CCCCC2)cc(Cl)c2cccnc12 (stereo not drawn),?,-92.3,-93.2,·
COc1cc(/C=N/NC(=O)c2cccc([N+](=O)[O-])c2)cc(OC)c1O,–,–,·,·
COc1cccc(CN(C)CC(=O)Nc2c(C)cccc2C(C)C)c1,–,–,–,–[11.4 µM]
COC(=O)[C@@]1(C)C[C@@H]1[C@@H](NC(=O)[C@@]1(C)C[C@@H]1[C@@H](NC(=O)[C@@]1(C)C[C@@H]1[C@@H](NC(=O)[C@@]1(C)C[C@@H]1[C@@H](NC(=O)OCc1ccccc1)c1ccccc1)c1ccccc1)c1ccccc1)c1ccccc1,–,·,·,·
COc1cccc(-c2cncnc2NCc2ccc(OC)cc2OC)c1,–,·,·,·
O=C(N/N=C/c1cc(O)ccc1Br)c1cccnc1,·,-91,-93,?
COCCNC(=O)CCc1c(C)nc2nc(-c3cc(OC)cc(OC)c3)nn2c1C,–,–,–,·
O=C(O)/C=C/c1ccc(O)c(O)c1,0.56µM!,–,–,?
C=Cc1c(C)/c2[n-]/c1=C\c1[n-]c(c(CC)c1C)/C=c1\[n-]c3c(c1C)C(=O)C(C(=O)[O-])C=3c1[n-]c(c(C)c1CCC(=O)[O-])\C=2.[Cu].[Na+].[Na+] (stereo not drawn),7.9µM,·,·,·
Cc1ccc(S(=O)(=O)N(C(=O)c2ccncc2)c2ccc(OC(=O)c3ccncc3)c3ccccc23)cc1,16µM,–,–,–
CC(C)c1ccc(N2C(=O)CC(Sc3nc4ccccc4o3)C2=O)cc1 (stereo not drawn),–,–,–,–
COc1cc(/C=N/Nc2cc(C)nc(NS(=O)(=O)c3ccc(C)cc3)n2)ccc1O,?,?,–,–
Cc1ccc(S(=O)(=O)N2CCOCC2)cc1NC(=O)CNCc1ccccn1,?,-69,-94,·
O=C(CSc1ccsc1[N+](=O)[O-])NCc1ccccc1,–,–,–,–
SMILES,JMJD2E inh,Six1-Eya2 blk,CtBP-E1A inh,L3MBTL1 inh
COc1cc(/C=C/C(=O)/C=C(O)/C=C/c2ccc(O)c(OC)c2)ccc1O,20µM,–,–,–
COc1ccc(NC(=O)C[C@H]2C(=O)N(C3CCCCC3)C[C@@H]2c2ccccc2)cc1,·,–,–,·
COc1cccc(NC(=O)CCc2c(C)nc3nc(CNC(=O)c4cccc(F)c4)nn3c2C)c1,·,?,-76,·
O=C(CCc1ccc(O)cc1)c1c(O)cc(O)cc1O,32µM!,–,–,·
O=[N+]([O-])c1cc(F)cc(F)c1Nc1ccc(F)cc1,·,?,-67,·
COC(=O)CC1=C(C(=O)OC)C(c2cccs2)C(C#N)=C(N)O1 (stereo not drawn),22µM,–,–,–
Cc1c(C(=O)Nc2nc3ccccc3[nH]2)oc2ccccc12,3.2µM,–,–,–
OCc1ccccc1Cn1ccnc1,·,–,–,·
COc1ccc(/C=N/Nc2nncn2N)cc1Br,·,-75,?,?
O=C1c2ccccc2C(c2nnnn2C2CCCCC2)N1CCc1ccc(O)cc1 (stereo not drawn),·,–,–,·
O=C(Cn1c(=O)c2sccc2n(Cc2ccc([N+](=O)[O-])cc2)c1=O)NCCc1ccccc1,–,?,-89,–
Cc1cc(N/N=C/c2ccc(O)cc2)c2cccc(C)c2n1,·,?,·,–
COc1cc(NC(=O)CCc2c(C)nc3nc(C)nn3c2C)cc(OC)c1,–,–,–,·
Oc1c(C(Nc2ccccn2)c2ccccn2)ccc2cccnc12 (stereo not drawn),?,-95,-95,28µM
O=C(CN1C(=O)NC2(CCc3ccccc32)C1=O)NCc1ccc(Cl)cc1 (stereo not drawn),·,–,–,–
CCc1nnc(N/N=C/c2cc(Br)c(O)cc2O)n1N,·,-80,-91,–
Cc1ccc(SC2=C(N(C)C)C(=O)c3ccccc3C2=O)cc1,·,-84,-86,·
CC1=CC(C)(C)Nc2cc(C)c(C)cc21,11µM,–,–,–
COc1cccc([C@@H]2Oc3ccc(Br)cc3C[C@H]2OC(=O)N[C@H](C)C2CCCCC2)c1,–,·,·,·
COc1cc(/C=N/Nc2cc(C)nc(NS(=O)(=O)c3ccccc3)n2)ccc1O,?,-71.0,-73.4,·
O=C(Nc1ccccc1)Oc1ccc[nH]c1=O,22µM,–,–,·
C[C@@H](C(=O)Nc1ccc2ccccc2c1)[C@@H]1C[C@@]1(C)[C@@H](NS(=O)(=O)c1ccc2ccccc2c1)c1ccccc1,14µM,·,·,·
O=C(O)c1cncc(Br)c1,–,–,–,–
COC(=O)c1ccc(C(NC(=O)OCc2ccccc2)/C(C)=C/[C@@H](C)C(=O)NC2CCCCC2)cc1 (stereo partly drawn),–,·,·,·
CCCCNC(=O)C(c1ccc(OCC(=O)OC)c(C(=O)OC)c1)N(Cc1ccccn1)C(=O)CCCCCN1C(=O)NC(c2ccc(-c3ccccc3)cc2)C(C(=O)OCc2ccccc2)=C1C (stereo not drawn),–,·,·,·
SMILES,JMJD2E inh,Six1-Eya2 blk,CtBP-E1A inh,L3MBTL1 inh
CCCCC1=CC2=C(c3ccco3)C(=O)C(C)(OC(=O)c3ccc(OC)cc3)C(=O)C2=CN1CCc1c[nH]c2ccccc12 (stereo not drawn),–[11.4 µM],·,·,·
CCCSc1nnc(NC(=O)CSc2sc3c(O)cc(=O)[nH]c3c2C#N)s1,·,–,–,·
Oc1ccc(NC(=S)N=Nc2c(O)[nH]c3ccccc23)cc1,–,-71,-72,?
Fc1c(F)c(F)c(/C=N/NC(=S)Nc2cccnc2)c(F)c1F,–,–,–,–
Oc1ccc(C=NNC(=S)Nc2ccccc2)nc1,·,-96.7,-76.5,·
Cc1cc(C)c(C)c(S(=O)(=O)N[C@@H](C)C(=O)OCc2cc(=O)n3cc(Br)ccc3n2)c1C,?,–,–,13µM
CCCCC(=O)N(C)c1c(C)nc2ccc(C(=O)N3CCN(c4ccccc4)CC3)cn12,·,–,–,·
O=C(N/N=C/c1cccnc1)c1cccc(NC(=O)c2cccc(Br)c2)c1,·,–,–,·
CC(=O)Oc1ccc(/C=C/c2nc3ccccc3c(=O)o2)cc1,·,–,–,–
O=C1COc2ccc(C(=O)COC(=O)/C=C/c3ccc(Br)o3)cc2N1,·,–,–,3.5µM

# Bioassay records as filed in PubChem BioAssay.
